Each structure is given as a SMILES string. Inconclusive results are not listed. A call without a number means that no potency is given here. Active and inactive are the calls of the source. The call rests on the fitted dose curve; in most records, active means well fitted inhibition curve with a large enough effect; inconclusive means small, poorly fitted or top-dose-only effect; inactive means flat fitted curve, though single readings scatter.

This assay relates to Zika virus NS2B-NS3 protease. Put plainly: Primary screen GU AMC qHTS for Zika virus inhibitors (AID 1347154). Further: nearly all actives have a fitted effect of over 70% in size. To be noted: Zika NS2B-NS3 unlinked protease, AMC fluorogenic substrate; series mostly up to 54.1 µM. The method in brief: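 Fluorogenic AMC-substrate cleavage by noncovalent NS2B-NS3 protease complex (25 nM, pH 8.0 Tris buffer with Tween 20) followed for 15 minutes at room temperature (~20% conversion). Percent inhibition from ex340/em450 signal change, fitted by 4-parameter Hill equation.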
On the technique in general: qHTS replaces the single test concentration by a dilution series.
Turning to `c1ccc(CC2=NCCN2)cc1`, the Potency result is “inactive”. Consider `C[N+]12CCC(CC1)C(OC(=O)C(O)(c1ccccc1)c1ccccc1)C2` (centres undefined), for which the Potency entry is “inactive”.

As for `O=C(O)CCC(=O)Nc1ccc(S(=O)(=O)Nc2nccs2)cc1`, the Potency entry is “inactive”. Then `C=C[C@H]1CN2CC[C@H]1C[C@@H]2[C@@H](O)c1ccnc2ccc(OC)cc12`, with “inactive”; and `CCN1CCCC(OC(=O)C(c2ccccc2)c2ccccc2)C1` (centres undefined), with “inactive”; and `CC(=O)OCC(=O)[C@H]1CC[C@H]2[C@@H]3CCC4=CC(=O)CC[C@]4(C)[C@H]3CC[C@]12C`, with “inactive”. On to `CCCCCN=C(N)N/N=C/c1c[nH]c2ccc(OC)cc12`, for which the Potency result is “inactive”. `C#C[C@]1(O)CC[C@H]2[C@@H]3CCc4cc(OC)ccc4[C@H]3CC[C@@]21C`: the Potency entry is “inactive”. With `CC(=O)NO`, the Potency entry is “inactive”. As for `CCOC(=O)c1ccc(N)cc1`, the Potency entry was “inactive”. `COc1ccc(CCN(C)CCCN2CCc3cc(OC)c(OC)cc3CC2=O)cc1OC`: the Potency entry was “inactive”. Then `CC(=O)Nc1ncc([N+](=O)[O-])s1`, with “inactive”; and `CCCCC(CC)COC(=O)/C=C/c1ccc(OC)cc1` (centres undefined), with “inactive”; and `Cc1cccc(C)c1NC(=O)CN1CCCCCC1`, with “inactive”.

With `CNCCc1ccccn1`, the Potency result was “inactive”.

For `C[N+]1(C)CCC(=C(c2ccccc2)c2ccccc2)CC1`, the Potency entry was “inactive”. On to `CCCCCCCCCCCCCCC[C@H](O)[C@@H](N)CO`, for which the Potency entry was “inactive”.

In the case of `O=C(NCCc1c[nH]c2ccccc12)c1cccnc1`, the Potency entry was “inactive”. Take `O=C(Nc1ccccc1)OCC(CN1CCCCC1)OC(=O)Nc1ccccc1` (centres undefined): the Potency result is “inactive”. As to `COc1ccc(CN(CCN(C)C)c2ncccn2)cc1`, the Potency entry was “inactive”. Regarding `CCN(CC)CCNC(=O)c1cc(Br)c(N)cc1OC`, the Potency entry was “inactive”. Then `OC[C@H]1O[C@@H]2O[C@H]3[C@H](O)[C@@H](O)[C@@H](O[C@H]4[C@H](O)[C@@H](O)[C@@H](O[C@H]5[C@H](O)[C@@H](O)[C@@H](O[C@H]6[C@H](O)[C@@H](O)[C@@H](O[C@H]7[C@H](O)[C@@H](O)[C@@H](O[C@H]8[C@H](O)[C@@H](O)[C@@H](O[C@H]1[C@H](O)[C@H]2O)O[C@@H]8CO)O[C@@H]7CO)O[C@@H]6CO)O[C@@H]5CO)O[C@@H]4CO)O[C@@H]3CO`, with “inactive”; and `CC(=O)OCC1=C(C(=O)O)N2C(=O)[C@@H](NC(=O)CSc3ccncc3)[C@H]2SC1`, with “inactive”; and `CC[C@]12CCCN3CCc4c(n(c5ccccc45)C(=O)C1)[C@@H]32`, with “inactive”. For the compound `O=C(O)P(=O)(O)O`, the Potency result is “inactive”. In the case of `CCOC(=O)[C@@](C)(N)Cc1ccc(O)c(O)c1`, the Potency result was “inactive”.

On to `COc1ccc(C(Cl)=C(c2ccc(OC)cc2)c2ccc(OC)cc2)cc1`, for which the Potency result is “inactive”. Consider `CC(=O)NCCCCCC(=O)O`, for which the Potency result was “inactive”.

In the case of `Nc1ccc(C(=O)NCC(=O)O)cc1`, the Potency entry is “inactive”. Regarding `O=C(O)c1ccc(S(=O)(=O)N(Cl)Cl)cc1`, the Potency result was “inactive”. `CCCCCCCCOc1ccc(C(=O)c2ccccc2)c(O)c1`: the Potency result was “inactive”. As for `CC(=O)NC(=O)c1ccccc1O`, the Potency result was “inactive”.

In the case of `NCCNC(=O)c1ccc(Cl)cn1`, the Potency result is “inactive”. With `CC1(C)OC[C@@H]2O[C@@]3(C(=O)O)OC(C)(C)O[C@H]3[C@@H]2O1`, the Potency entry is “inactive”. For `Cc1ccc(O)c([C@H](CCN(C(C)C)C(C)C)c2ccccc2)c1`, the Potency entry is “inactive”. For `CN(C)CCOC(=O)C(c1ccccc1)C1(O)CCCC1` (centres undefined), the Potency entry was “inactive”.

On to `Cc1cccc(C)c1NC(=O)CN1CCCC1`, for which the Potency result was “inactive”. In the case of `OCCOCCN1CCN(C2=Nc3ccccc3Sc3ccccc32)CC1` it was “inactive”. As to `CCCCN1C[C@H](O)[C@@H](O)[C@H](O)[C@H]1CO`, the Potency entry was “inactive”.

The record behind these values is PubChem BioAssay (NCATS).
